Measurements reported in PubChem BioAssay (NCI).
Values joined by “and” are separate entries in the source; they are usually repeats but may differ in a detail not shown here. Equal entries are not always repeated. About 83,000 compounds went through this panel and 20% of them were active in at least one assay; those are over-represented in the sample as a whole.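 In brief: 96-well plates, 48 h treatment, single concentration, percent growth endpoint.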 Active and inactive are the calls of the source. Rule for the calls: active = growth percent below 10; inactive = the rest.

Tests used:
Test in all cases: NCI-60 one-dose screen, 48 h (100 = growth as untreated, 0 = no growth, -100 = all killed)
HCT-15 colon = conditions: 10 µM
HT29 colon = conditions: 10 µM
SNB-75 CNS = conditions: 10 µM
SNB-19 CNS = conditions: 10 µM
U251 CNS = conditions: 10 µM
PC-3 prostate = conditions: 10 µM
SK-MEL-5 melanoma = conditions: 10 µM
UACC-62 melanoma = test system: UACC-62 melanoma
SK-MEL-28 melanoma = conditions: 10 µM
SK-MEL-2 melanoma = conditions: 10 µM
EKVX NSCLC = conditions: 10 µM
SN12C renal = conditions: 10 µM
UO-31 renal = conditions: 10 µM
TK-10 renal = test system: TK-10 renal
ACHN renal = conditions: 10 µM
CAKI-1 renal = conditions: 10 µM
A498 renal = conditions: 10 µM
CCRF-CEM leukemia = conditions: 10 µM
MOLT-4 leukemia = conditions: 10 µM
LOX IMVI melanoma = conditions: 10 µM

Measured: growth

Nc1ccc2cc(Br)c3ccccc3c2c1
inactive: HCT-15 colon 33.2% | HT29 colon 87.9% | SNB-75 CNS 50% | SNB-19 CNS 56.3% | U251 CNS 65.6% | PC-3 prostate 65.2% | SK-MEL-5 melanoma 75.3% | UACC-62 melanoma; 10 µM 73.8% | SK-MEL-28 melanoma 80.8% | SK-MEL-2 melanoma 103% | EKVX NSCLC 31.3% | SN12C renal 63.8% | UO-31 renal 42.9% | TK-10 renal; 10 µM 85.8% | ACHN renal 66% | CAKI-1 renal 20.1% | A498 renal 77.5% | CCRF-CEM leukemia 37.8% | MOLT-4 leukemia 28.2%

CN(C)CCC(=O)c1c[nH]c2ccccc12
inactive: HCT-15 colon 110% | HT29 colon 101% | SNB-75 CNS 99.8% | SNB-19 CNS 112% | U251 CNS 106% | PC-3 prostate 84.3% | SK-MEL-5 melanoma 113% | UACC-62 melanoma; 10 µM 113% | LOX IMVI melanoma 103% | SK-MEL-28 melanoma 115% | SK-MEL-2 melanoma 105% | EKVX NSCLC 111% | SN12C renal 104% | UO-31 renal 77.3% | TK-10 renal; 10 µM 103% | ACHN renal 105% | CAKI-1 renal 94.4% | A498 renal 126% | CCRF-CEM leukemia 96.2% | MOLT-4 leukemia 93.6%

Cc1ccc2nc(N/N=C/c3ccc(C)s3)cc(C)c2c1
active: UACC-62 melanoma; 100 µM -99.1% and -100% | TK-10 renal; 100 µM -96.6% and -100%

Cc1cc(NCCCN(C)C)c2ccc3c(ccc4c(NCCCN(C)C)cc(C)nc43)c2n1
active: HCT-15 colon -34.6% | HT29 colon -50.9% | SNB-75 CNS -90% | SNB-19 CNS -32.8% | U251 CNS -30.5% | PC-3 prostate -56.3% | SK-MEL-5 melanoma -97.6% | UACC-62 melanoma; 10 µM -96.9% | LOX IMVI melanoma -76% | SK-MEL-28 melanoma -97.6% | SK-MEL-2 melanoma -62.8% | EKVX NSCLC -34.1% | SN12C renal -49.6% | UO-31 renal -54.7% | TK-10 renal; 10 µM -42.2% | ACHN renal -75.2% | CAKI-1 renal -41.7% | A498 renal -87.6% | CCRF-CEM leukemia -28.7% | MOLT-4 leukemia -24.3%

COc1ccc2c(C)cc(N/N=C/c3sccc3C)nc2c1
active: UACC-62 melanoma; 100 µM -100% | TK-10 renal; 100 µM -82.7% and -100%

COc1cc(C(C)(C)C)cc(OC)c1C(O)(c1c(OC)cc(C(C)(C)C)cc1OC)c1c(OC)cc(C(C)(C)C)cc1OC
active: HCT-15 colon -85.8% | HT29 colon -100% | SNB-75 CNS -94.1% | SNB-19 CNS -96.1% | U251 CNS -91.6% | PC-3 prostate -86.8% | SK-MEL-5 melanoma -93.7% | UACC-62 melanoma; 10 µM -86.3% | LOX IMVI melanoma -69.2% | SK-MEL-28 melanoma -99.4% | SK-MEL-2 melanoma -59.1% | EKVX NSCLC -50.5% | SN12C renal -80.2% | UO-31 renal -75.7% | TK-10 renal; 10 µM -90.8% | ACHN renal -93% | CAKI-1 renal -69.1% | A498 renal -79.4% | CCRF-CEM leukemia -68% | MOLT-4 leukemia -81%
